These results are taken from PubChem BioAssay (NCI).

The panel holds about 83,000 compounds, 20% with a hit somewhere; the sample as a whole holds those more often.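 Percent growth is the endpoint: 0 to 100 indicates growth inhibition (40 means 60% inhibition), 0 means no net growth, and negative values indicate cell death.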 Calls of active or inactive are those of the source. Rule for the calls: active = growth percent below 10; inactive = the rest.

This test deals with HL-60(TB) leukemia. The test is described as follows: NCI-60 one-dose screen, 48 h (100 = growth as untreated, 0 = no growth, -100 = all killed). As to conditions: 10 µM unless noted.
On to `O=C1Nc2ccc(Br)cc2/C1=N\c1nnc(-c2ccc(Cl)cc2)o1`, for which the growth was 11.1% (inactive). As for `O=S(=O)(NCCCNc1nccc(-c2[nH]c(-c3ccccc3)nc2-c2ccc(Cl)c(O)c2)n1)c1ccc(Br)cc1`, the figure is 13.1% (inactive); as for `CC(=O)N(O)CCCCCNC(=O)CCC(=O)N(O)CCCCCNC(=O)CCC(=O)N(O)CCCCCN(CCCCCCCCCC[P+](c1ccccc1)(c1ccccc1)c1ccccc1)CCCCCCCCCC[P+](c1ccccc1)(c1ccccc1)c1ccccc1`, -25.7% (active). The same measure for `CN(C)S(=O)(=O)c1ccc(-c2nc(C(Cl)Cl)nc3cc(-c4ccc(F)cc4)nn23)cc1`: 6.96% (active); for `COC(=O)N1CCN(CCNCc2ccc(NC(=O)c3ccc(C)c(C#Cc4cnc5cccnn45)c3)cc2C(F)(F)F)CC1`: -12.3% (active). As for `O=C(CN1CCOCC1)NNc1ncnc2ccccc12`, the figure is 53% (inactive); as for `CC(=O)c1ccc(NC(=O)COc2ccc(C3SCC(=O)N3c3ccc(Br)cc3)cc2)cc1` (configuration not stated), 96.7% (inactive). Turning to `O=C(COc1ccc(/C=C2\SC(=O)NC2=O)cc1)Nc1ccc(C(=O)/C=C/c2cc3ccccc3nc2Cl)cc1`, the growth was 79.6% (inactive). As for `C[C@H](Nc1ncnc2ccc(-c3cnc(Cl)c(NS(C)(=O)=O)c3)cc12)c1ccccc1`, the figure is -17.6% (active). Take `CC(=O)Nc1cc(F)cc(-c2ccc3[nH]cc(-c4ccccc4)c3n2)c1`: the growth is 7.81% (active).

`COC(=O)C1(C)CCC[C@]2(C)[C@H]3C[C@H]4C(C(C)C)=C[C@]3(CC[C@@H]12)[C@H]1[C@@H]4[C@@H](OC(=O)c2ccco2)CC[C@@H]1OC(=O)c1ccco1` (some centres not stated): the growth was 91.9% (inactive). The same measure for `COCCOc1ccc2ncc(C#Cc3cncc(C(=O)Nc4ccc(CN5CCN(C)CC5)c(C(F)(F)F)c4)c3)n2n1`: 16.7% (inactive). The same measure for `COc1ccc(NC2=C(Cl)C(=O)C(C)=C(C)C2=O)cc1`: 37.4% (inactive); for `COc1cc(OC)c(C2C(Cl)C(=O)N2Nc2ncnc3ccccc23)cc1OC` (configuration not stated): 108% (inactive). As for `C=CCOc1cccc(/C=C2\SC(=S)N(C3CC(=O)N(c4ccc(Br)cc4)C3=O)C2=O)c1` (configuration not stated), the figure is 108% (inactive).

In the case of `C[C@@H](Nc1c(C#N)cnc2ccc(-c3cnc(Cl)c(NS(C)(=O)=O)c3)cc12)c1ccccc1`, the growth was -28.4% (active). As for `CS(=O)(=O)c1ccc(-c2nn(-c3ccccc3)cc2/C=N/NC(=O)c2ccncc2)cc1`, the figure is 81.1% (inactive). The same measure for `N/C(=N\C(N)=N\c1nc2ccccc2s1)c1ccncc1Cl`: 6.91% (active). As for `CC1(C)[C@@H](O)CC[C@]2(C)[C@H]3CC[C@@H]4[C@H]5[C@H](C(=O)/C=C\c6ccccn6)CC[C@]5(O)CC[C@@]4(C)[C@]3(C)CC[C@@H]12`, the figure is -24.5% (active); as for `CN1C(=O)N(c2ccccc2)C2N=C(N/N=C/c3ccccc3)SC21` (configuration not stated), -6.56% (active); as for `Cc1ccc(C(=O)Nc2cccc(C(F)(F)F)c2)cc1Nc1nc(-c2cnccn2)nc2c1cnn2C`, 22% (inactive). Turning to `COc1cccc(-c2nn(-c3ccccc3)cc2-c2ccnc(N3CCN(C(=O)c4ccccc4)CC3)c2)c1`, the growth was 34.8% (inactive). The same measure for `CC1=C(C)C(=O)C(Nc2cccc(C(F)(F)F)c2)=C(Br)C1=O`: 54.7% (inactive); for `CN(C)CCCNc1c2ccc(Cl)cc2nc2c1oc1ccccc12`: -1.28% (active). The same measure for `NC(N)=Nc1ccc(Oc2cccc(Nc3ccc(Cl)c(C(F)(F)F)c3)c2)cn1`: -68% (active); for `CCC(C)[C@H]1OC(=O)[C@H](C(C)C)N(C)C(=O)[C@@H](C(C)C)OC(=O)[C@H](C(C)C)N(C)C(=O)[C@@H](C(C)CC)OC(=O)[C@H](C(C)C)N(C)C1=O` (some centres not stated): -47.7% (active). As for `CC1COc2c(N3CCN(C)CC3)c(F)cc3c(=O)c(C(=O)N/N=C/c4cc[nH]c4)cn1c23` (configuration not stated), the figure is 20.3% (inactive).
